High-throughput results: PubChem, several laboratories
PGE2 EP2 inh: human EP2 receptor antagonists, primary screen, TR-FRET cAMP, C6 glioma cells; inhibition, % at 25 µM; actives 0.52% (n = 260,000); C6 glioma cells expressing human EP2; cells stimulated with saturating PGE2; Prostaglandin E2 receptor EP2 subtype (Homo sapiens), P43116;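 active means percent inhibition above 40 after rounding to a whole number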;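 further: rat C6 glioma host cells with rolipram phosphodiesterase inhibitor present; the protocol text gives 20 µM as final concentration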
Target sequence (P43116 whole entry, looked up): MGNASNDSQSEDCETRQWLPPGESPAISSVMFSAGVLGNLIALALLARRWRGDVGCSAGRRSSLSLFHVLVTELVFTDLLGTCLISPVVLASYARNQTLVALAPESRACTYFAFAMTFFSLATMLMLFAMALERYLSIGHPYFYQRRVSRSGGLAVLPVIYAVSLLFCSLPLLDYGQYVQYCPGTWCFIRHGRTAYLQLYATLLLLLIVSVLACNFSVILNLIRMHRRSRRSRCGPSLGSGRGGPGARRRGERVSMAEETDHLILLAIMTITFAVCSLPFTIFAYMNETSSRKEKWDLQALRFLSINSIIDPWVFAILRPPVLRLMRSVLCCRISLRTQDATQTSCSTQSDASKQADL
S1P4 ag: S1P4 receptor agonists, primary screen, cell-based | Sphingosine 1-phosphate receptor 4 (Homo sapiens), O95977 | S1P4-expressing cell line, agonist reporter assay | activation, % at 4.98 µM | actives 0.35% (n = 220,000) | AID 1509, 2009; in the data active means activation above about 11%
EP2 mod: EP2 receptor modulators, cAMP readout, primary screen, cell-based, HTRF cAMP, PGE2 stimulation | Prostaglandin E2 receptor EP2 subtype (Homo sapiens), P43116 | EP2-expressing cells, cAMP HTRF FRET, PGE2 co-stimulation | induction, % at 25 µM | actives 0.83% (n = 260,000);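 active means compounds whose cAMP rise, as percent of the full-agonist control response, exceeds 60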;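 further: rat C6 glioma line stably carrying human EP2 under a CMV promoter; the protocol text gives 20 µM as final concentration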
S1P4 antag: S1P4 receptor antagonists, primary screen, cell-based; Sphingosine 1-phosphate receptor 4 (Homo sapiens), O95977; actives 0.26% (n = 220,000); inhibition, % at 4.98 µM; S1P4-expressing cells, antagonist mode, reporter read-out; in the data active means inhibition above about 29%
S1P3 antag: S1P3 receptor antagonists, primary screen, cell-based. Sphingosine 1-phosphate receptor 3 (Homo sapiens), Q99500. CHO S1P3 NFAT-BLA reporter, FRET fluorescence, antagonist mode. inhibition, % at 4.98 µM. actives 0.27% (n = 170,000). AID 485, 2006;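 active means inhibition above the plate cutoff, the mean inhibition of test wells on that plate plus 3 SD, cut at about 28% in these data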;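 further: cells challenged with S1P at its EC80 of 0.8 µM; blue over green emission ratio from cleaved BLA substrate after 4 h stimulation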
S1P4 antag conf: S1P4 receptor antagonists, human, confirmation, cell-based | shares compounds with S1P4 antag | inhibition, % at 4.98 µM | S1P4-expressing cell line, antagonist mode, reporter read-out | actives 71% (n = 520); in the data active means inhibition above about 30%
S1P1 antag: S1P1 receptor antagonists, human, counter-screen for S1P4 antagonist project, cell-based. inhibition, % at 4.98 µM. actives 37% (n = 520). cell-based S1P1 antagonist counterscreen, inhibition. shares compounds with S1P4 antag. AID 1564, 2009; in the data active means inhibition above about 40%;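 further: receptor stimulated with S1P near its EC80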
Each line names hits and unclear results; the compound was inactive in the other large screens (follow-up assays come after a bar, where shown). Only some compounds are listed: those with a hit (about 2% of all), similar ones and a draw of the others.

CC[C@@H](Cn1nnc2ccccc2c1=O)NC(=O)CCn1ncc2ccccc21	none (no result: S1P4 ag, S1P4 antag, S1P3 antag)
Cc1cc(NC2CCCCC2)nc2ccccc12	S1P4 antag 30 | S1P4 antag conf inactive | S1P1 antag 55
O=c1cc(O)sc2ccccc12	none
O=C(N/N=C/c1cccc2cccnc12)c1ccccc1O	S1P4 antag 32 | S1P4 antag conf 101 | S1P1 antag 79
CC(C)Cn1c([N+](=O)[O-])nc2c1c(=O)[nH]c(=O)n2C	S1P4 antag 29 | S1P4 antag conf inactive | S1P1 antag inactive
O=C(CN1C(=O)N2CCN=C2c2ccccc21)Nc1ccc2c(c1)OCCO2	none (no result: S1P4 ag, S1P4 antag, S1P3 antag)
CCC(NC(=O)Nc1nnc(C(F)(F)F)s1)(C(F)(F)F)C(F)(F)F	S1P4 antag 38 (no result: S1P3 antag) | S1P4 antag conf 51 | S1P1 antag inactive
c1ccc(CN2CCN(c3nc(N4CCOCC4)c4ccccc4n3)CC2)cc1	S1P4 antag 36 (no result: EP2 mod, S1P3 antag) | S1P4 antag conf inactive | S1P1 antag inactive
CC(=O)Nc1cccc(C(=O)/C=C/c2ccc(F)cc2)c1	S1P4 antag 46 | S1P4 antag conf 72 | S1P1 antag inactive
Cc1cc(C)c2cc(CN(Cc3cccnc3)C(=S)Nc3ccccc3)c(=O)[nH]c2c1	none (no result: S1P4 ag, S1P4 antag, S1P3 antag)
COc1cc(NC(=O)Cn2ncc(Cl)c(Cl)c2=O)c(C)cc1[N+](=O)[O-]	S1P4 antag 93 | S1P4 antag conf 119 | S1P1 antag 40
N#Cc1ccccc1Cn1cc(C#N)c2ccccc21	none (no result: S1P3 antag)
Cc1ccc(NC(=O)Cn2sc3nc(C)cc(C)c3c2=O)c(Cl)c1	none
O=C(Nc1ccccc1)c1ccc(-c2ccccc2Cl)o1	none
Cc1ccc(NC(=O)CS(=O)CC(=O)Nc2ccc(N3CCOCC3)cc2)cc1Cl (centres undefined)	S1P4 antag 30 | S1P4 antag conf inactive | S1P1 antag inactive
CC1CCCC(C)N1C(=O)CSc1nnnn1Cc1ccccc1 (centres undefined)	S1P4 antag 92 | S1P4 antag conf inactive | S1P1 antag inactive
C[N+]1=C(/C=C/Nc2ccccc2Cl)C(C)(C)c2ccccc21	none
CC(/C=C(\NC(=O)c1ccccc1)C(=O)N=Nc1c(O)[nH]c2ccc(C)cc12)=C\c1ccccc1	S1P4 antag 35 (no result: S1P3 antag) | S1P4 antag conf inactive | S1P1 antag inactive
Cc1ccccc1OCC(=O)NC(=S)Nc1ccc(N2CCOCC2)c(Cl)c1	none (no result: S1P3 antag)
Cc1cc2cc3c(cc2n2c(=O)n(CC(=O)N4CCCCCC4)nc12)OCO3	none (no result: S1P4 ag, S1P4 antag, S1P3 antag)
O=C(c1ccco1)N1CCN(Cc2ccccc2)CC1	none (no result: S1P4 ag, S1P4 antag, S1P3 antag)
CC(=O)N(C1=C(Cl)C(=O)c2ccccc2C1=O)C1CCCCC1	PGE2 EP2 inh 124, S1P4 antag 52 | S1P4 antag conf 115 | S1P1 antag 61
Nc1ccc(C2CCCc3nonc32)c2nonc12 (centres undefined)	S1P4 antag 43 | S1P4 antag conf inactive | S1P1 antag inactive
Cc1ccccc1NC(=O)CSc1nnnn1-c1ccc2c(c1)OCO2	none (no result: S1P4 ag, S1P4 antag, S1P3 antag)
Cc1ccc(C)c(NC(=O)c2nc(-c3ccccc3)n(-c3ccccc3)n2)c1	none (no result: S1P3 antag)
CCn1c(CNC(=O)c2ccc(Cl)c(Cl)c2)n[nH]c1=S	none (no result: S1P4 ag, S1P4 antag, S1P3 antag)
CC(=O)N1/C(=C/c2ccc(N(C)C)cc2)C(=O)c2ccccc21	S1P4 antag 30 | S1P4 antag conf 91 | S1P1 antag 91
Cc1nn(C)c(C)c1N1C(=O)c2cccc3c(N)ccc(c23)C1=O	none
Cc1ccc2oc(=O)n(CCCOc3ccccc3)c2c1	S1P4 antag 34 | S1P4 antag conf inactive | S1P1 antag inactive
CCc1cc2cc(C)ccc2nc1SCC(=O)N1CCOCC1	none (no result: S1P4 ag, S1P4 antag, S1P3 antag)
O=C(Nc1nnc(-c2cccs2)o1)c1cccc(Oc2ccccc2)c1	S1P4 antag 32 | S1P4 antag conf 98 | S1P1 antag 94
Cc1cc2cc(C(c3nnnn3CC3CCCO3)N3CCCc4ccccc43)c(=O)[nH]c2cc1C (centres undefined)	none
